AMA1 RON2 block: inhibitors of Plasmodium falciparum AMA1-RON2 interaction; Potency, µM (series often up to 58.2 µM), without a hit: top-dose activity change, negative = inhibition, usual class: inhibitors; actives 0.2% (n = 360,000); AID 720542; AlphaScreen AMA1-biotinylated RON2 peptide binding;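 also: potency is read from the fitted curve at half-maximal effect; 0% = vehicle wells and -100% = peptide control; nearly all actives have a fitted effect of over 45% in size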
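AMA1 (3D7) with his tag at 25 nM final met compounds first, then biotinylated RON2 peptide at 25 nM; detection used donor plus acceptor beads, 10 µg/mL apiece, read by AlphaScreen after 30 min at room temperature.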
SARS PLP yeast: blocks SARS-CoV papain-like protease in a yeast assay; S. cerevisiae expressing SARS-CoV PLpro, growth rescue; Potency, µM (top dose mostly 32.9 µM), for the others: top-dose activity, positive = growth rescue, most hits filed as activators; actives 0.19% (n = 330,000); AID 485353; calls by dose curve; also: potency is read from the fitted curve at half-maximal effect; 0% is about no effect; nearly all actives have a fitted effect of over 55% in size
Pf growth 96h: P. falciparum growth inhibition at 96 hours; P. falciparum luciferase reporter growth, 96 h; Potency, µM (top dose mostly 28.7 µM), without a hit: top-dose activity change, negative = inhibition, hits mostly inhibitors; actives 6.9% (n = 320,000); AID 504834; also: potency is read from the fitted curve at half-maximal effect; % is scaled to controls: 0 for no effect and ±100 for the full control effect
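Two parasite generations (96 h, 37 C, 5% CO2) of compound exposure in infected erythrocytes (0.05% parasitemia, 2% hematocrit). Luciferase-reporter P. falciparum; decreased luminescence indicates inhibited growth, aimed at apicoplast-acting delayed death.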
Cycloheximide cs: counter-screen hit for Shiga toxin inhibitors, cycloheximide; cell reporter, cycloheximide protein synthesis inhibition counterscreen; AID 2314; actives 12% (n = 300,000); max response, %; in the data active = max response mostly above about 13%, no sharp cut-off; inactive = mostly below about 14%; also: read at 38.3 µM for the half of the compounds with a filed dose; 0% is about no effect
Shiga inhibitor: blocks Shiga toxin action in Vero cells; Vero cells, Shiga toxin protein synthesis inhibition reporter; inhibition, % at 38.7 µM; actives 9.2% (n = 290,000); AID 2315; in the data active = inhibition mostly above about 28%, no sharp cut-off; inactive = mostly below about 43%; also: 0% is about no effect
Pf growth 48h: P. falciparum growth inhibition at 48 hours (one generation); actives 5.9% (n = 310,000); Potency, µM (doses to about 28.7 µM), for inactives: top-dose activity change, negative = inhibition, usual class: inhibitors; AID 504832; P. falciparum luciferase growth in erythrocytes, 48 h; also: potency is read from the fitted curve at half-maximal effect; % is scaled to controls: 0 for no effect and ±100 for the full control effect
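In quantitative HTS format, infected erythrocytes bearing luciferase-reporter parasites were treated for a single generation at 37 C. Luminescence after adding detection reagent served as the growth measure.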
* = called active by the depositor; ? = inconclusive; · = not tested or not shown. Compounds with a hit are over-represented: about 19% of the library has one in this group of screens. Unless noted, calls follow the shape of the dose curve; as a rule, active = well fitted curve in the direction sought with a large enough effect; inconclusive = small, poorly fitted or top-dose-only effect, or another doubt; inactive = no such curve, though single readings can be large; an effect the other way counts as inactive or inconclusive.

SMILES	AMA1 RON2 block	SARS PLP yeast	Pf growth 96h	Cycloheximide cs	Shiga inhibitor	Pf growth 48h
CCC(NC(=O)NC1=NCCS1)(C(F)(F)F)C(F)(F)F	-11%	-1%	0.21µM*	-1	-26	7%
O=C(NCc1ccco1)c1cccn2c(=O)c3cc4ccccc4cc3nc12	·	-4%	?	29*	6	·
CCOc1ccccc1-c1noc(CCC(=O)NC2CCCCC2)n1	-4%	1%	?	-6	20	-6%
Cc1nn(C)cc1/C=N/NC(=O)c1ccc2c(c1)OCO2	8%	0%	49%	16*	26	32%
CCn1c(SCC(=O)Nc2ccc3c(c2)OCCO3)nnc1-c1ccccn1	-16%	-2%	2.1µM*	2	84	0%
O=C(CSc1nnc2ccccn12)NCc1cccs1	0%	12%	?	21*	52*	·
CCC(CC)Nc1ccc(C(CC(N)=O)NC(=O)Cc2cccc3ccccc23)cc1[N+](=O)[O-] (stereo unspecified)	-2%	0%	?	1	-4	40%
O=C(C1CCCN(Cc2nc(-c3ccc(Cl)cc3)no2)C1)N1CCOCC1 (stereo unspecified)	5%	0%	?	12	34	12%
Cc1ccc(C)c(-c2cc(C(=O)Nc3sc(C)c(C)c3C(N)=O)c3ccccc3n2)c1	-16%	-4%	10µM*	2	-14	?
Cc1cccc(NC(=S)NC(=O)/C=C/c2ccco2)c1	14%	-1%	14%	10	32	11%
CC(C)CCn1c(O)c(N=NC(=O)c2ccco2)c2ccccc21	-9%	-8%	?	22	24*	?
Cc1nn(-c2ccc(Cl)cc2)c2[nH]c(=O)c(CNCc3ccc4c(c3)OCO4)cc12	71%	-5%	121%	10	10	0.37µM*
COc1cccc(OCc2cc(C(=O)NCc3ccc4c(c3)OCO4)no2)c1	16%	3%	86%	44*	48*	20%
CCc1nnc(NC(=O)CSc2nc3ccccc3s2)s1	4%	-1%	·	3	-8	11%
Cc1ccc(OCC(O)CN2CCOCC2)c(C)c1 (stereo unspecified)	-3%	-3%	?	31*	·	18%
Cc1ccc(CS(=O)(=O)CCC(=O)N2CCOCC2)cc1	6%	0%	19%	-2	17	6%
Clc1ccc2c(NCc3cccs3)ncnc2c1	-3%	0%	23%	2	-7	·
CCOc1ccc(C(=O)NN2C(=S)NC(C)(C)C=C2C)cc1	9%	0%	6%	-2	16	15%
Cc1cc(Nc2nc3ccccc3nc2Cl)n(-c2ccccc2)n1	31%	-8%	?	-4	-9	·
CCOc1ccc(OCC)c(NC(=O)CCS(=O)(=O)c2ccc(Br)s2)c1	-5%	1%	·	15*	33	?
CC(=O)c1ccc(NC(=S)NC(=O)/C=C/c2ccccc2)cc1	3%	5%	11%	24*	38*	22%
CCOC(=O)N/N=C/c1ccc(OC)c(O)c1	-13%	1%	?	33*	69*	53%
CC(CC(=O)N1CCc2ccccc21)S(=O)(=O)c1ccc2c(c1)NC(=O)CO2 (stereo unspecified)	12%	1%	10µM*	4	6	-4%
CCc1ncc(C(=O)c2ccc(OC)cc2)n1C	31%	2%	161%	14*	9	24%
CCOC(=O)CCCC(=O)N1CCOCCOCCN(C(=O)CCCC(=O)OCC)CCOCCOCC1	4%	1%	?	43*	63*	108%
SMILES	AMA1 RON2 block	SARS PLP yeast	Pf growth 96h	Cycloheximide cs	Shiga inhibitor	Pf growth 48h
O=C(Nc1cccc(F)c1)Nc1ccnn1C1CCN(C(=O)c2ccccn2)CC1	51%	2%	-10%	23*	42*	-3%
CCOc1ccc(NC(=O)NC(=O)N(C)S(=O)(=O)c2ccc(C)cc2)cc1	10%	-1%	-20%	-3	19	12%
COc1cc(/C=C/C(=O)NC(=O)c2ccccc2O)ccc1OC(C)=O	-3%	-22%	9.3µM*	33*	70*	-20%
CC(=O)C(Cc1ccccc1)NC(=O)COC(=O)CCN1C(=O)C2CC=CCC2C1=O (stereo unspecified)	-3%	1%	62%	·	·	32%
O=C(Cn1nc(CNc2ccc(Br)cc2)[n+]2c1CCCCC2)c1ccc([N+](=O)[O-])cc1	-1%	-2%	?	7	1	2.1µM*
CCc1nc2oc3ccccc3c(=O)c2c(=O)n1-c1ccc(C)cc1	-27%	-1%	428%	41*	64*	161%
O=C(c1cnc2n(c1=O)CCS2)N(c1ccccc1)C1CCCCC1	-10%	6%	6.6µM*	-2	7	?
CCOc1ccc(NC(=O)CSc2nnc(-c3ccccc3Cl)n2Cc2ccco2)cc1	-8%	-1%	0.033µM*	-1	-7	?
COc1cccc(C(=O)OCC(=O)NC(C)CCc2ccccc2)c1O (stereo unspecified)	15%	-1%	4%	8	-6	8%
COc1ccc2[nH]c(C)c(C(=O)CN3CCN(C(=O)c4ccco4)CC3)c2c1	-2%	0%	·	14	-12	?
O=C1c2cccnc2C(=O)N1c1cccc(-c2nc3ccccc3o2)c1	43%	-3%	-3%	34*	68*	31%
Cc1ccc(S(=O)(=O)Cc2ccc(C(=O)N3CCC(C(N)=O)CC3)o2)cc1	18%	1%	10µM*	3	8	48%
CCCNC(=O)C/C(C)=N/NC(=O)C(=O)Nc1ccccn1	93%	0%	?	26*	29	14%
CCOc1ccccc1NC(=O)C(OC(=O)c1ccc(NC(=O)CC#N)cc1)c1ccccc1 (stereo unspecified)	-3%	-3%	2.3µM*	·	·	5.2µM*
O=C1c2ccsc2SCCN1Cc1c(F)cccc1Cl	6%	2%	?	2	32	·
Cc1ccc(CN2C(=O)CSCC2(C)C(=O)Nc2c(C)cccc2C)cc1 (stereo unspecified)	-7%	·	·	·	·	·
O=[N+]([O-])c1ccc(C(=S)N2CCCC2)cc1	-12%	1%	-5%	7	14	11%
CC(C)(C)c1nc(CN2CCOCC2)cc(CN2CCOCC2)c1O	?	-6%	?	-2	4	·

Assay outcomes deposited in PubChem by National Center for Advancing Translational Sciences (NCATS).
